Experimental data from PMC4336329 (PLoS ONE, 2015).
The campaign covered roughly 310,000 compounds. About 14,000 (4.5%) showed an effect of 50% or more. The effect is printed as a negative number. The list comes from a sample in which strong results are over-represented; it also holds similar structures and randomly drawn compounds.

Target: human ether-à-go-go-related gene (hERG) potassium channel (human, UniProt Q12809)
Test: primary screen, population patch clamp on CHO cells stably expressing hERG; higher = less effect of the substance
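Also: peak tail current of the secondary pulse compared with the same well before compound.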

Sequence of human ether-à-go-go-related gene (hERG) potassium channel (Q12809 whole entry, looked up): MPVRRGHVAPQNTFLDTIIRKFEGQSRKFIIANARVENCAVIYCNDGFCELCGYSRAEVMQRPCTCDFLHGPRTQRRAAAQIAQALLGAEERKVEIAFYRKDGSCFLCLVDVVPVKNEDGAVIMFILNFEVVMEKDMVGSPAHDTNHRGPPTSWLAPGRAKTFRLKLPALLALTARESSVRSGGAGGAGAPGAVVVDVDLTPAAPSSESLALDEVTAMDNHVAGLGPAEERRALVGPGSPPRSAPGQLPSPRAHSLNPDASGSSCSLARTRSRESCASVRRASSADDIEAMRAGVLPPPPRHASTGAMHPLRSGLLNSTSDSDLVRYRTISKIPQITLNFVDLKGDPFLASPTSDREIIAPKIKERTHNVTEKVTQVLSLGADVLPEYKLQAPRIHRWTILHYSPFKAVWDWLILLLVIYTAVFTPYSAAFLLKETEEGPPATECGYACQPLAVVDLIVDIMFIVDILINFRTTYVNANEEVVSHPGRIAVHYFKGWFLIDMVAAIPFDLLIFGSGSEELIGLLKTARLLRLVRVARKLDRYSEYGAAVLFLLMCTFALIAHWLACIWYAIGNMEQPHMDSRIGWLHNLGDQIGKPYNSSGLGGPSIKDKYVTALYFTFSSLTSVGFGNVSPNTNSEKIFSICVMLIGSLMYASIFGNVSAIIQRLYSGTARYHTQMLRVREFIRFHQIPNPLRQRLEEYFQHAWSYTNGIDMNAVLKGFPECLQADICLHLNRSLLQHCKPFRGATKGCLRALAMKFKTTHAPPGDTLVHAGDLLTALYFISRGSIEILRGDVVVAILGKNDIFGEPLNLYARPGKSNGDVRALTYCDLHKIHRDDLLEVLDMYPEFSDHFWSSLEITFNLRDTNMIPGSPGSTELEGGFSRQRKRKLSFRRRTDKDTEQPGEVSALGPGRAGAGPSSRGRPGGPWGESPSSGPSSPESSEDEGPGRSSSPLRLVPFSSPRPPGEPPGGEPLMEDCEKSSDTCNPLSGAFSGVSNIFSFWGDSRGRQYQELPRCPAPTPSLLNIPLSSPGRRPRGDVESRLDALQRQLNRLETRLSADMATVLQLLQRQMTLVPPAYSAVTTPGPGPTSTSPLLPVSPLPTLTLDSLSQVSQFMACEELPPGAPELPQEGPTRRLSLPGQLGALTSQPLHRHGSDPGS

Row | Structure (SMILES) | hERG current change (%, negative = inhibition) at 10uM
1 | CC(NC(=S)NC1CCCCC1)C(c1cccs1)N1CCOCC1 (centres unmarked) | -0.732%
2 | COC(=O)C(CCCCNC(=O)c1ccc([N+](=O)[O-])cc1)NC(=O)c1ccc([N+](=O)[O-])cc1 (centres unmarked) | -76.3%
3 | O=C1C=C(NCc2ccco2)CCC1 | 16.7%
4 | O=C(CN1CCOCC1)Nc1ncc(Cc2cccc(Cl)c2Cl)s1 | -51.4%
5 | O=C(c1cc(-c2ccc(Cl)s2)nc2ccccc12)N1CCOCC1 | -17%
6 | O=C(Nc1cc(Cl)cc(Cl)c1)C(NCCCO)c1ccccc1 (centres unmarked) | 3.1%
7 | COC(=O)c1cc(C(=O)OCC(=O)N(C)C2CCS(=O)(=O)C2)cc([N+](=O)[O-])c1 (centres unmarked) | 7.96%
8 | CCOC(=O)c1ccc(-c2ccc3[nH]c4ccccc4c(=O)c3c2)cc1F | 13%
9 | O=C(CCc1ccccc1)NNC(=O)c1ccco1 | 5.99%
10 | CCCn1c(=NC(=O)c2c(-c3c(F)cccc3Cl)noc2C)c(C(=O)OCC)cc2c(=O)n3ccccc3nc21 | 5.26%
11 | CN(C)CCNC(=O)c1ccc2c(c1)NC(=O)c1ccccc1S2 | 17.3%
12 | COC(=O)c1ccc(NC(=O)c2ccc3nc(C)sc3c2)cc1 | 15.8%
13 | CCOC(=O)C1CCN(C(=O)C2CCN(C(=O)c3ccc([N+](=O)[O-])cc3)CC2)CC1 | -69.3%
14 | CCOc1ccc(NC(=O)Cn2nnc(C(=O)NCc3cccs3)c2N)cc1 | 13.8%
15 | CCN(CC)CCOc1ccc2nc(N(C)C)sc2c1.Cl | 11.1%
16 | COc1ccccc1C(=O)NNC1=NS(=O)(=O)c2ccccc21 | 20.3%
17 | O=C(Nc1cccnc1)c1c(O)c2c(n(Cc3ccccc3)c1=O)CCCC2 | 2.61%
18 | Cc1cc2c(=O)n(CC(=O)N3CCN(c4ccc(F)cc4)CC3)cnc2s1 | -12.4%
19 | Cc1ccc(-c2noc(CCC(=O)NCc3ccccc3CN3CCOCC3)n2)cc1 | -36.5%

Row | Structure (SMILES) | hERG current change (%, negative = inhibition) at 10uM
20 | CCOC(=O)C1(Cc2ccccc2)CCCN(Cc2ccc(OCC)c(CO)c2)C1 (centres unmarked) | -52.3%
21 | COC(=O)/C(=C\c1cc(OC)c(OC)c(OC)c1)c1nc2ccccc2[nH]1.Cl | 19%
22 | OCCSc1nc(-c2ccccc2)nc2c1CCC2 | -12%
23 | COc1cccc(CNC(=O)CCC2CCCN(C/C=C/c3ccccc3OC)C2)c1 (centres unmarked) | -68.5%
24 | CCN(CC)C(=O)c1cc2c(=O)c3cc(Cl)ccc3oc2nc1C | -66.1%
25 | CC(C)CN(C(=O)COC(=O)c1ccc(Br)cc1)c1c(N)n(Cc2ccccc2)c(=O)[nH]c1=O | -2.83%
26 | COc1ccc(C(=O)Nc2ccc(N3CCN(C(=O)c4ccccc4)CC3)cc2)cc1[N+](=O)[O-] | -67.2%
27 | COCCCNC(=O)[C@H]1N2C(=O)c3ccccc3C2SC1(C)C (some centres unmarked) | 15.3%
28 | Cc1cccc(Nc2nc(N)c([N+](=O)[O-])c(N3CCC(C)CC3)n2)c1 | -15.7%
29 | COc1ccc(C(CNC(=O)c2cc3c(s2)CCC(C)C3)N2CCOCC2)cc1 (centres unmarked) | -54%
30 | O=C1c2ccccc2C(=O)N1Cc1ccco1 | -3.32%
31 | COc1ccc(-c2cnn3c4c(c(C)nc23)CCN4C2CCCC2)cc1OC | 2.7%
32 | O=C(c1ccccc1F)N1CCN(c2ccc([N+](=O)[O-])c(N3CCOCC3)c2)CC1 | 14.2%
33 | CCOC(=O)C(CCCCCOc1ccccc1[N+](=O)[O-])C(=O)OCC | -8.54%
34 | COc1ccc(-c2csc3ncnc(N4CCN(CCO)CC4)c23)cc1 | -1.12%
35 | CCN1CCN(S(=O)(=O)c2ccc(Cl)c(C(=O)Nc3ccc(OC(F)F)cc3)c2)CC1 | -70.4%
36 | CC(Sc1ncc(C(F)(F)F)cc1Cl)C(=O)NC(N)=O (centres unmarked) | 0.58%
37 | COc1ccccc1NC(=O)N1CCN(c2ncccn2)CC1 | 6.96%
38 | COc1ccc(CCN(C)C2CCCN(S(=O)(=O)N(C)C)C2)cc1OC (centres unmarked) | -8.26%

Row | Structure (SMILES) | hERG current change (%, negative = inhibition) at 10uM
39 | CCn1c(N2CCN(C(=O)Nc3ccc(F)cc3)CC2)nc2ccccc21 | -68.2%
40 | Cc1ccc(S(=O)(=O)N2CCN(CC(=O)N/N=C\c3ccccn3)CC2)cc1 | -36.3%
41 | CC(Oc1ccc(Br)cc1)C(=O)O/N=C(\N)c1ccncc1 (centres unmarked) | 5.16%
42 | Cl.N=c1sccn1CC(=O)N1CCc2ccccc21 | -8.84%
43 | CCOC(=O)CCCNC(=O)CCNC(=O)c1ccc(OCC(C)C)cc1 | 3.61%
44 | O=C(O)c1ccc(NC(CSCc2ccc(F)cc2)C(=O)O)c([N+](=O)[O-])c1 (centres unmarked) | 2.41%
45 | CCCn1c(N)c(C(=O)COC(=O)CNC(=O)c2ccc(C)c(C)c2)c(=O)n(C)c1=O | -78.1%
46 | CCC(C)(C)NC(=O)C(c1ccc(OC)cc1)N(C(=O)CCC(=O)Nc1cc(C)on1)c1cccc(OC)c1 (centres unmarked) | 1.47%
47 | O=C(CN1C(=O)NC2(CCCC2)C1=O)N1CCN(S(=O)(=O)c2cccc(F)c2)CC1 | 22.2%
48 | CC(C)N(Cc1ccco1)/N=C/c1c(O)n(Cc2ccccc2)c(=O)[nH]c1=O | 8.85%
49 | CCOC(=O)N1CCC(NS(=O)(=O)c2ccc3c(c2)oc(=O)n3C)CC1 | 1.74%
50 | COC(=O)C1=C(C(=O)OC)[C@@H]2N(C)c3ccc(OC)cc3[C@@]23C[C@@H](C(=O)OC)N(C(=O)c2ccc(Br)cc2)C3=N1 | -17.7%
51 | Cc1ccccc1N1C(=O)/C(=C/c2ccco2)C(=O)NC1=S | 16.5%
52 | CC1(C)CC(=O)c2cc(N=C/C(C(=O)c3ccccc3)=C(\O)c3ccccc3)c(=O)oc2C1 | 17.6%
53 | O=C(Nc1ccc(N2CCOCC2)c2nonc12)C1CCCC1 | 3.34%
54 | Cc1ccc(-n2c(C)c(C)c3c(NCCN(C)C)ncnc32)cc1 | -36.3%
55 | O=C(NNC(=O)c1cccc(O)c1)Nc1ccc([N+](=O)[O-])cc1 | 16.3%
56 | O=C(CN(C1CCCCC1)S(=O)(=O)c1ccccc1)N1CCCC1 | -59.3%
